# Results as given in PubChem BioAssay (NCATS).
# Results filed as inconclusive are left out. Entries that show only a call come without a potency. The source made the active and inactive calls. Unless noted, the call rests on the fitted dose curve; in most records, active means well fitted curve in either direction with a large enough effect (not every such curve was filed as active); inconclusive means small, poorly fitted or top-dose-only effect, or another doubt; inactive means flat fitted curve, though single readings scatter.
# Tests used:
# [1] = AP1 Signaling Pathway (AID 357);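 further: ME-180 reporter cells stimulated with EGF at its EC50 level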
# Outline: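 Titration-series screen for positive or negative modulators of EC50 EGF-induced signaling in ME-180 cells carrying an AP-1-driven beta-lactamase reporter. After 5 hours at 37 degrees Celsius, CCF4 460nm/530nm emission ratio gave %Activity; AC50 values derived.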
# [2] = NFAT Signaling Pathway (AID 444); conditions: Jurkat NFAT-bla M1, carbachol, beta-lactamase ratio, 5 h; at 17.2 µM (top of the series) unless noted;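 further: carbachol stimulus at about its EC50 of 1 µM final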
# Outline: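 Read-out: CCF4 FRET ratio (460 nm/530 nm) after 1 h RT dye loading, used for %activity and AC50 from titration series. Cells: Jurkat NFAT-β-lactamase/M1 line, treated with compound plus 1 uM carbachol for 5 h, 37 °C.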
# [3] = Stat Signaling Pathway (AID 446);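 further: ME-180 cervical cancer cells given 40 pM IL-6 alongside compound; SIE-controlled beta-lactamase reporter measured as 460/530 nm FRET emission ratio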
# Outline: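 Reporter line: ME-180 cervical carcinoma, SIE-beta-lactamase. Treatment: compound with 40 pM IL-6, 5 hrs, 37 C, in low-serum OPTI-MEM with 10 mM HEPES pH 7.3. Detection: 460/530 nm fluorescence.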
# [4] = biological target: Glucocorticoid receptor (Homo sapiens) (UniProt P04150); assay: GR-GFP Redistribution (AID 450;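 active means compounds whose dose series gives a full or clear partial fitted curve of increased nuclear translocation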; further: potency means the concentration at half of the fitted maximal effect); conditions: U2OS GR-GFP nuclear translocation, laser cytometry, 2 h
# [5] = biological target: Glucocorticoid receptor (Homo sapiens) (UniProt P04150); assay: GR-EFC Redistribution (AID 451; calls by dose curve; further: potency means the concentration at half of the fitted maximal effect); conditions: CHO-K1 GR-EFC translocation, beta-gal luminescence, 2 h
# Outline: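 Translocation of GR-ED fusion to nuclear EA restores b-gal, read by luminescence after 1 h room-temperature detection. Engineered CHO-K1 biosensor cells, 1,000/well, exposed 2 h at 37 C to titrations up to 46 uM final.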
# [6] = biological target: Mitogen-activated protein kinase 10 (Mus musculus) (UniProt Q61831); assay: JNK3 AlphaScreen Assay (AID 530);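 further: kinase came from lysate of stimulated human HepG2 cells; signal reports phosphorylation of biotinylated GST-cJun 1-79 at Ser73 with 10 µM ATP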
# Outline: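 Room-temperature AlphaScreen kinase assay; pre-activated HepG2 lysate as JNK3 source, biotin-GST-cJun(1-79) substrate, 10 uM ATP, compound 15 min preincubation.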
# [7] = biological target: 3',5'-cyclic-AMP phosphodiesterase 4B (Homo sapiens) (UniProt Q07343); assay: qHTS Assay for Inhibitors of PDE-IV (AID 607; active means well fitted activation curve with a large enough effect in the main read-out, with a control signal flat, not every such curve was filed as active)
# Outline: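 Cell-based read-out of cAMP via a modified cyclic nucleotide-gated channel and membrane potential dye (535/590 nm) in HEK293 cells expressing PDE4 endogenously. Compounds tested up to 22.9 uM final; 100 uM RO 20-1724 reference.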
# [8] = qHTS Assay for Lipid Storage Modulators (AID 1519; calls by dose curve); conditions: Drosophila S3 cells, BODIPY lipid droplet/cell ratio, laser cytometry, cells loaded with oleic acid; for activity change, negative = inhibition: at 25.7 µM (top of the series)
# Outline: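 Cells seeded at 5,000 per well were treated with compounds over a concentration series and loaded with oleic acid (400 uM, as added). Lipid droplet fluorescence (488 nm excitation, 500-530 nm channel) was read by laser-scanning cytometry and normalized to 20 uM Triacsin C.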
# [9] = biological target: Ubiquitin carboxyl-terminal hydrolase 1 (Homo sapiens) (UniProt O94782); assay: Inhibitors of USP1/UAF1: Pilot qHTS (AID 504865; active means well fitted curve in the direction sought with a large enough effect; an effect the other way counts as inactive or inconclusive;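 further: rhodamine fluorescence freed from ubiquitin-rhodamine substrate followed over time; top concentration of the series differs between compounds; nearly all actives have a fitted effect of over 35% in size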)
# Outline: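 1nM USP1/UAF1 + cpd, 15 min RT; start w/ Ub-Rho 150nM final; kinetic FL 480/540 nm, 6 reads q60 s. Buffer 50mM HEPES pH 7.8, 0.5mM EDTA, 1mM TCEP, 0.01% Tween-20, 0.1 mg/ml BSA.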
# [10] = biological target: Luciferin 4-monooxygenase (Photinus pyralis) (UniProt P08659); assay: Biochemical firefly luciferase enzyme assay for NPC (AID 624030; active means well fitted curve in the direction sought with a large enough effect; an effect the other way counts as inactive or inconclusive;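 further: purified P. pyralis luciferase at 10 nM with luciferin and ATP substrate; nearly all actives have a fitted effect of over 70% in size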)
# Outline: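 Direct inhibition of firefly luciferase enzyme (10 nM final, 50 mM Tris Acetate) assessed by luminescence within 5 minutes. Percent activity scaled between DMSO and PTC124 positive control, with concentration-effect curves classified by fit quality and response.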
# [11] = S16 Schwann cell viability assay (CellTiter-Glo assay) (AID 624031; active means well fitted curve in the direction sought with a large enough effect; an effect the other way counts as inactive or inconclusive;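 further: cellular ATP luminescence as a viability measure; nearly all actives have a fitted effect of over 70% in size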)
# Outline: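 Untransfected S16 rat Schwann cells; compound 24 h, 37 °C/5% CO2; CellTiter-Glo ATP luminescence. % activity vs no-cell wells and DMSO controls (0%); concentration-effect curves classed by r2, response magnitude, activity.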
# CP256 = assay: qHTS profiling for inhibitors of Plasmodium falciparum proliferation (AID 504749; active means well fitted curve in the direction sought with a large enough effect; an effect the other way counts as inactive or inconclusive; further: nearly all actives have a fitted effect of over 60% in size; further: potency means the concentration at half of the fitted maximal effect); conditions: P. falciparum in erythrocytes, SYBR Green DNA, 72 h; series mostly up to 12.8 µM
# Outline: (§1)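 Three-day growth assay of blood-stage parasites in erythrocytes (0.3% parasitemia, 2.5% hematocrit) at 37 C, 5% CO2, quantified by SYBR Green DNA staining after overnight detergent lysis.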
# FAB9 = assay: as above; conditions: P. falciparum in erythrocytes, SYBR Green DNA, 72 h; series mostly up to 12.8 µM
# Outline: as §1
# JCK = assay: as above; conditions: P. falciparum in erythrocytes, SYBR Green DNA, 72 h; series mostly up to 12.8 µM
# Outline: as §1
# PC49 = assay: as above; conditions: P. falciparum in erythrocytes, SYBR Green DNA, 72 h; series mostly up to 12.8 µM
# Outline: as §1
# [12] = as above; conditions: P. falciparum in erythrocytes, SYBR Green DNA, 72 h, at 12.8 µM (top of the series)
# Outline: as §1
# C2A = assay: as above; conditions: P. falciparum in erythrocytes, SYBR Green DNA, 72 h; series mostly up to 12.8 µM
# Outline: as §1
# CP191 = assay: as above; conditions: P. falciparum in erythrocytes, SYBR Green DNA, 72 h; series mostly up to 12.8 µM
# Outline: as §1
# CP247 = assay: as above; conditions: P. falciparum in erythrocytes, SYBR Green DNA, 72 h; series mostly up to 12.8 µM
# Outline: as §1
# CP250 = assay: as above; conditions: P. falciparum in erythrocytes, SYBR Green DNA, 72 h; series mostly up to 12.8 µM
# Outline: as §1
# [13] = measured here: cell count channel max response
# [14] = measured here: lipid channel max response
# Sequence of Ubiquitin carboxyl-terminal hydrolase 1 (Homo sapiens) (O94782 whole entry, looked up): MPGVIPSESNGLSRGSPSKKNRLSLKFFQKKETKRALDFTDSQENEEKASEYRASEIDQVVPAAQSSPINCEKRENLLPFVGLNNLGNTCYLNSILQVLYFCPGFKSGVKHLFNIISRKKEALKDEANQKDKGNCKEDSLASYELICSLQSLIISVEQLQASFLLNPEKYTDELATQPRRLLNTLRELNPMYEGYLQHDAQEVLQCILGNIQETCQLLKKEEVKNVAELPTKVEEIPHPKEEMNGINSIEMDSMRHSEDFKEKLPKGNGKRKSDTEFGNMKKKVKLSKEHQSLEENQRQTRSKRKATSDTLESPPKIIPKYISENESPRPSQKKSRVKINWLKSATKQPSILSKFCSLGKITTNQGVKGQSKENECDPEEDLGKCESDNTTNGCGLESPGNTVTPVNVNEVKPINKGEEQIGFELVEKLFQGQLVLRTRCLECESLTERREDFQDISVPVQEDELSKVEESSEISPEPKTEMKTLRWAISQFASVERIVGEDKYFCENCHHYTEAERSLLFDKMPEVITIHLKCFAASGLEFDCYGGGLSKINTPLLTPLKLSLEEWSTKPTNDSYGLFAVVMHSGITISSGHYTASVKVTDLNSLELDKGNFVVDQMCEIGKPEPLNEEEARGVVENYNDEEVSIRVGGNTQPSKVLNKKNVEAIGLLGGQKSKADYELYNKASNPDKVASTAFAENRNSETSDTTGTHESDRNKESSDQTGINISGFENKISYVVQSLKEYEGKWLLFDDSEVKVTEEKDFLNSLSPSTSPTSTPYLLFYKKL
# Sequence of Glucocorticoid receptor (Homo sapiens) (P04150 whole entry, looked up, the tested form may be a part): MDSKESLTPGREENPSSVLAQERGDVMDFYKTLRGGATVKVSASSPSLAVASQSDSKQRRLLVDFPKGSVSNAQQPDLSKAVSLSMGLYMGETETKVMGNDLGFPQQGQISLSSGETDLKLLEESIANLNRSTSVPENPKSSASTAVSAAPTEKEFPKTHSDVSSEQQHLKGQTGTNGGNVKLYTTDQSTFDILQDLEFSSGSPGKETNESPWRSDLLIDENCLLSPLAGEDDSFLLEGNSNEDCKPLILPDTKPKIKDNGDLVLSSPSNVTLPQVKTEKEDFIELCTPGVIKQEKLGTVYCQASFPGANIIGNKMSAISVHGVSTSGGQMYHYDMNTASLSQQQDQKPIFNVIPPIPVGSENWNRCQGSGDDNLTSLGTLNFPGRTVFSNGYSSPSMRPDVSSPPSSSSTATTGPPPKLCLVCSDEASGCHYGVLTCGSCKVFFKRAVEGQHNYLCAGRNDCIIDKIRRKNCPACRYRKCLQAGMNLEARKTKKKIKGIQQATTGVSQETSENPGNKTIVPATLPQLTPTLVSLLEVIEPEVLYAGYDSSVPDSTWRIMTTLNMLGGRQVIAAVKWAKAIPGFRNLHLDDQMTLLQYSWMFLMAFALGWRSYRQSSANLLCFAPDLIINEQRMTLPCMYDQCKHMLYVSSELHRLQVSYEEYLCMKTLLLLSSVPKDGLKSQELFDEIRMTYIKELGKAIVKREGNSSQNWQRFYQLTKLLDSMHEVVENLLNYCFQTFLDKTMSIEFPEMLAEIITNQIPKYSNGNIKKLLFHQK
# Sequence of Luciferin 4-monooxygenase (Photinus pyralis) (P08659 whole entry, looked up): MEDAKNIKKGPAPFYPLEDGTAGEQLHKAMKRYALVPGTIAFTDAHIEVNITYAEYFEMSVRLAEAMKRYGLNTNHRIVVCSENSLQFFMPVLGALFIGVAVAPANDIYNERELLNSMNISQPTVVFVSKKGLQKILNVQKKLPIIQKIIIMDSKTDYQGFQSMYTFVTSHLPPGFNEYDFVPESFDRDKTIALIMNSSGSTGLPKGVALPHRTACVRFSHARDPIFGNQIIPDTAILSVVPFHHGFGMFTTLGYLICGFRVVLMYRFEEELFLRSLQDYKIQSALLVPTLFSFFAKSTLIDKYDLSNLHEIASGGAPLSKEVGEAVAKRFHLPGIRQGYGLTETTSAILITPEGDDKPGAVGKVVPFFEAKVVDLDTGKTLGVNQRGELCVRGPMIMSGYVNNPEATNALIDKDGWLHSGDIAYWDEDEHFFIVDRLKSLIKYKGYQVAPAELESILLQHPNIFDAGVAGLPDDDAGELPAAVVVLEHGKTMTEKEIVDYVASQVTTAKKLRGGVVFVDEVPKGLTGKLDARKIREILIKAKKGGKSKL
# Sequence of 3',5'-cyclic-AMP phosphodiesterase 4B (Homo sapiens) (Q07343 whole entry, looked up): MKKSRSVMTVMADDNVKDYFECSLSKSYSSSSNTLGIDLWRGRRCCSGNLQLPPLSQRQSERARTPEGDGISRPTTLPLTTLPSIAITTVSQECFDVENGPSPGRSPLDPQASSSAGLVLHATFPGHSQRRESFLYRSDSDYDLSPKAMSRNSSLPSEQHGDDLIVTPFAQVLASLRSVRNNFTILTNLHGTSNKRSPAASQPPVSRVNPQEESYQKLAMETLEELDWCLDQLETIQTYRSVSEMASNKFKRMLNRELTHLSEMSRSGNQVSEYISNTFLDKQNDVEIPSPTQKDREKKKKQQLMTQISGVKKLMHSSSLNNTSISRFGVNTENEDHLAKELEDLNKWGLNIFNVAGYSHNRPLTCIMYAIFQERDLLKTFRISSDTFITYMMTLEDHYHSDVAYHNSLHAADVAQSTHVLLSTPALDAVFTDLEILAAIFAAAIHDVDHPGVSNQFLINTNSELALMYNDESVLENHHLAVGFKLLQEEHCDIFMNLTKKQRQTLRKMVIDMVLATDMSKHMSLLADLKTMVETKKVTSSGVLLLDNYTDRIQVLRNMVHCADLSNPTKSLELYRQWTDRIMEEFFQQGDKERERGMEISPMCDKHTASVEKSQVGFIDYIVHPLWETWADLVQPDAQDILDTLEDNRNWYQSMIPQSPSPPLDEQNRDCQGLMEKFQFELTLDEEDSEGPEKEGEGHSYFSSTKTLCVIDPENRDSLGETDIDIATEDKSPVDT
smiles,measurement,setting,value
Cc1nccn1C[C@@H]1CCc2c(c3ccccc3n2C)C1=O,outcome,[1],inactive
same,"activity change, negative = inhibition",[2],-26.8% (inactive)
same,outcome,[3],inactive
same,Potency,[4],> 20.6 µM (inactive)
same,Potency,[5],> 20.6 µM (inactive)
same,Potency,[6],inactive
same,outcome,[7],inactive
same,"activity change, negative = inhibition",[8],-8.25% (inactive)
same,max response,[8]; [13],-10%
same,max response,[8]; [14],-16.3%
same,Potency,[9],inactive
same,Potency,[10],inactive
O[C@H](c1cc(C(F)(F)F)nc2c(C(F)(F)F)cccc12)[C@H]1CCCCN1,outcome,[1],inactive
same,"activity change, negative = inhibition",[2],24.6% (inactive)
same,outcome,[3],inactive
same,Potency,[4],> 20.6 µM (inactive)
same,Potency,[5],> 20.6 µM (inactive)
same,Potency,[6],inactive
same,outcome,[7],inactive
same,"activity change, negative = inhibition",[8],-11.8% (inactive)
same,max response,[8]; [13],-16.3%
same,max response,[8]; [14],-23.7%
same,Potency,[9],inactive
CC(=O)S[C@H]1CC2=CC(=O)CC[C@@]2(C)[C@H]2CC[C@@]3(C)[C@H](CC[C@]34CCC(=O)O4)[C@@H]12,outcome,[1],inactive
same,"activity change, negative = inhibition",[2],-8.69% (inactive)
same,outcome,[3],inactive
same,Potency,[4],2.45 µM (active)
same,Potency,[5],> 20.6 µM (inactive)
same,Potency,[6],inactive
same,outcome,[7],inactive
same,"activity change, negative = inhibition",[8],-7.24% (inactive)
same,max response,[8]; [13],-20.4%
same,max response,[8]; [14],-20.4%
same,Potency,[9],inactive
O=C1CN(/N=C\c2ccc([N+](=O)[O-])o2)C(=O)N1,outcome,[1],inactive
same,"activity change, negative = inhibition",[2],-2.23% (inactive)
same,outcome,[3],inactive
same,Potency,[4],> 20.6 µM (inactive)
same,Potency,[5],> 20.6 µM (inactive)
same,Potency,[6],inactive
same,outcome,[7],inactive
same,"activity change, negative = inhibition",[8],1.21% (inactive)
same,max response,[8]; [13],3.28%
same,max response,[8]; [14],0.924%
same,Potency,[9],inactive
CO[C@H]1[C@H](O[C@H]2O[C@@H](C)[C@@H](O[C@@H]3C[C@](C)(O)[C@H](OC(=O)CC(C)C)[C@H](C)O3)[C@@H](N(C)C)[C@@H]2O)[C@@H](CC=O)C[C@@H](C)[C@@H](O)/C=C\C=C/C[C@@H](C)OC(=O)C[C@H]1OC(C)=O,outcome,[1],inactive
same,"activity change, negative = inhibition",[2],-0.256% (inactive)
same,outcome,[3],inactive
same,Potency,[5],> 20.6 µM (inactive)
same,outcome,[7],inactive
same,"activity change, negative = inhibition",[8],-3.13% (inactive)
same,max response,[8]; [13],-10.5%
same,max response,[8]; [14],-14%
same,Potency,[10],inactive
same,outcome,[11],inactive
same,Potency,CP256,2 µM (active)
same,Potency,FAB9,inactive
same,Potency,JCK,inactive
same,Potency,PC49,inactive
NCC[C@H](O)C(=O)N[C@H]1C[C@@H](N)[C@@H](O[C@H]2O[C@@H](CN)[C@@H](O)[C@@H](O)[C@@H]2O)[C@@H](O)[C@@H]1O[C@H]1O[C@@H](CO)[C@@H](O)[C@@H](N)[C@@H]1O,outcome,[1],inactive
same,"activity change, negative = inhibition",[2],-4.44% (inactive)
same,outcome,[3],inactive
same,Potency,[4],> 20.6 µM (inactive)
same,Potency,[5],> 20.6 µM (inactive)
same,Potency,[6],inactive
same,outcome,[7],inactive
same,"activity change, negative = inhibition",[8],-0.738% (inactive)
same,max response,[8]; [13],11.5%
same,max response,[8]; [14],11.3%
CC(=O)Nc1cc2ccccc2oc1=O,outcome,[1],inactive
same,"activity change, negative = inhibition",[2],-6.5% (inactive)
same,outcome,[3],inactive
same,Potency,[5],> 20.6 µM (inactive)
same,Potency,[6],inactive
same,outcome,[7],inactive
same,"activity change, negative = inhibition",[8],2.36% (inactive)
same,max response,[8]; [13],-14.5%
same,max response,[8]; [14],-11.4%
same,Potency,[9],inactive
CCCC(=O)Nc1ccc(OC[C@@H](O)CNC(C)C)c(C(C)=O)c1,outcome,[1],inactive
same,"activity change, negative = inhibition",[2],-10.7% (inactive)
same,outcome,[3],inactive
same,Potency,[5],> 20.6 µM (inactive)
same,Potency,[6],inactive
same,outcome,[7],inactive
same,"activity change, negative = inhibition",[8],-2.69% (inactive)
same,max response,[8]; [13],-0.4%
same,max response,[8]; [14],-3.96%
same,Potency,[9],inactive
same,Potency,[10],inactive
same,outcome,[11],inactive
Cc1c(C)c2c(c(C)c1O)CC[C@@](C)(C(=O)O)O2,outcome,[1],inactive
same,"activity change, negative = inhibition",[2],9.85% (inactive)
same,outcome,[3],inactive
same,Potency,[4],> 20.6 µM (inactive)
same,Potency,[5],> 20.6 µM (inactive)
same,Potency,[6],inactive
same,outcome,[7],inactive
same,"activity change, negative = inhibition",[8],0.436% (inactive)
same,max response,[8]; [13],-15.9%
same,max response,[8]; [14],-17.6%
same,Potency,[9],inactive
N[C@H](Cc1cc(I)c(Oc2ccc(O)c(I)c2)c(I)c1)C(=O)O,outcome,[1],inactive
same,"activity change, negative = inhibition",[2],-4.32% (inactive)
same,outcome,[3],inactive
same,Potency,[4],> 20.6 µM (inactive)
same,Potency,[5],> 20.6 µM (inactive)
same,Potency,[6],inactive
same,outcome,[7],inactive
same,"activity change, negative = inhibition",[8],-1.62% (inactive)
same,max response,[8]; [13],8.52%
same,max response,[8]; [14],3.42%
CC(=O)OCC(=O)[C@@]12OC(C)(C)O[C@@H]1C[C@H]1[C@H]3C[C@H](F)C4=CC(=O)C=C[C@@]4(C)[C@]3(F)[C@H](O)C[C@@]12C,outcome,[1],inactive
same,"activity change, negative = inhibition",[2],-1.01% (inactive)
same,outcome,[3],inactive
same,Potency,[4],0.00175 µM (active)
same,Potency,[5],0.0128 µM (active)
same,outcome,[7],inactive
same,"activity change, negative = inhibition",[8],-1.78% (inactive)
same,max response,[8]; [13],-13.1%
same,max response,[8]; [14],-17.4%
same,Potency,[9],inactive
same,Potency,[10],inactive
same,outcome,[11],inactive
same,"activity, negative = inhibition",[12]; parasite line A,-6.81% (inactive)
same,"activity, negative = inhibition",[12]; parasite line B,-12% (inactive)
same,Potency,C2A,inactive
same,Potency,CP191,inactive
same,Potency,CP247,inactive
same,Potency,CP250,inactive
same,Potency,CP256,inactive
same,Potency,FAB9,inactive
same,Potency,JCK,inactive
same,Potency,PC49,inactive
Cc1cn([C@@H]2C[C@H](N=[N+]=N)[C@H](CO)O2)c(=O)[nH]c1=O,outcome,[1],inactive
same,"activity change, negative = inhibition",[2],-2.1% (inactive)
same,outcome,[3],inactive
same,Potency,[4],> 20.6 µM (inactive)
same,Potency,[5],> 20.6 µM (inactive)
same,Potency,[6],inactive
same,outcome,[7],inactive
same,"activity change, negative = inhibition",[8],-0.533% (inactive)
same,max response,[8]; [13],-19.5%
same,max response,[8]; [14],-18.3%
same,Potency,[9],inactive
C[C@@]12CCC(=O)C[C@@H]1CC(=O)[C@H]1[C@H]3CCC[C@]3(C)C(=O)C[C@@H]12 (tested in a mixture with another compound),outcome,[1],inactive
same,"activity change, negative = inhibition",[2],-7.43% (inactive)
same,outcome,[3],inactive
same,Potency,[4],> 20.6 µM (inactive)
same,Potency,[5],> 20.6 µM (inactive)
same,Potency,[6],inactive
same,outcome,[7],inactive
same,"activity change, negative = inhibition",[8],0.558% (inactive)
same,max response,[8]; [13],2.78%
same,max response,[8]; [14],4.64%
same,Potency,[9],inactive
